Assay results: PubChem BioAssay (NCATS)
Results filed as inconclusive are left out. Active and inactive are the calls of the source. Calls follow the shape of the dose curve; as a rule, active = well fitted cell-killing curve with a large enough effect; inconclusive = small, poorly fitted or top-dose-only effect, or effect the other way; inactive = flat fitted curve, though single readings scatter.

Legend:
Assay in all cases: Primary qHTS to identify gynecologic anti-cancer compounds using libraries of approved drugs and bioactive compounds (AID 1345084); also: nearly all actives have a fitted effect of over 55% in size
Hek293T = conditions: Gynecologic cancer cell panel viability, ATPlite luminescence, 48 h, control line for the selectivity index; series mostly up to 57.5 µM
Procedure, shortened: (§1)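 Cells, 1,000 per well, were allowed to settle for 16 h at 37 C before compound addition. Five concentrations were tested for 48 h, and viability was read by ATPlite luminescence after 15 min at room temperature.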

JEG-3 = conditions: Gynecologic cancer cell panel viability, ATPlite luminescence, 48 h; series mostly up to 57.5 µM
Procedure, shortened: as §1

OV90 = conditions: Gynecologic cancer cell panel viability, ATPlite luminescence, 48 h; series mostly up to 57.5 µM
Procedure, shortened: as §1

PA-1 = conditions: Gynecologic cancer cell panel viability, ATPlite luminescence, 48 h; series mostly up to 57.5 µM
Procedure, shortened: as §1

SKOV3 = conditions: Gynecologic cancer cell panel viability, ATPlite luminescence, 48 h; series mostly up to 57.5 µM
Procedure, shortened: as §1

Tov-21-G = conditions: Gynecologic cancer cell panel viability, ATPlite luminescence, 48 h; series mostly up to 57.5 µM
Procedure, shortened: as §1

Tov112D = conditions: Gynecologic cancer cell panel viability, ATPlite luminescence, 48 h; series mostly up to 57.5 µM
Procedure, shortened: as §1

Measured: Potency

CC1(C)O[C@@H]2C[C@H]3[C@@H]4CCC5=CC(=O)C=C[C@]5(C)[C@@]4(F)[C@@H](O)C[C@]3(C)[C@]2(C(=O)CO)O1
inactive: Hek293T | JEG-3 | OV90 | PA-1 | SKOV3 | Tov-21-G | Tov112D

CCN1CCCC1CN (centres undefined)
inactive: Hek293T | JEG-3 | OV90 | PA-1 | SKOV3 | Tov-21-G | Tov112D

CC(C)CCCC(C)NCCC(C)C (centres undefined)
inactive: Hek293T | JEG-3 | OV90 | PA-1 | SKOV3 | Tov-21-G | Tov112D

CC(C)(C)c1cc(C=O)cc(C(C)(C)C)c1O
inactive: Hek293T | JEG-3 | OV90 | PA-1 | SKOV3 | Tov-21-G | Tov112D

COCCc1ccc(OCC2CO2)cc1 (centres undefined)
inactive: Hek293T | JEG-3 | OV90 | PA-1 | SKOV3 | Tov-21-G | Tov112D

O=C1Cc2cc(Cl)ccc2N1
inactive: Hek293T | JEG-3 | OV90 | PA-1 | SKOV3 | Tov-21-G | Tov112D

COC(=O)/C=C\C(=O)OC
inactive: Hek293T | JEG-3 | OV90 | PA-1 | SKOV3 | Tov-21-G | Tov112D

CC(C)Cc1ccc(C(C)C(=O)OCc2ccccn2)cc1 (centres undefined)
inactive: Hek293T | JEG-3 | OV90 | PA-1 | SKOV3 | Tov-21-G | Tov112D

O=C(O)Cn1cnnn1
inactive: Hek293T | JEG-3 | OV90 | PA-1 | SKOV3 | Tov-21-G | Tov112D

C[C@@H]1C[C@H]2[C@@H]3CCC4=CC(=O)C=C[C@]4(C)[C@@]3(F)[C@@H](O)C[C@]2(C)[C@@]1(O)C(=O)COC(=O)c1ccncc1
inactive: Hek293T | JEG-3 | OV90 | PA-1 | SKOV3 | Tov-21-G | Tov112D

O=c1[nH]c2ccccc2c(=O)n1CCCl
inactive: Hek293T | JEG-3 | OV90 | PA-1 | SKOV3 | Tov-21-G | Tov112D

CN1CCN(N)CC1
inactive: Hek293T | JEG-3 | OV90 | PA-1 | SKOV3 | Tov-21-G | Tov112D

CCCc1ncc(C(=O)O)s1
inactive: Hek293T | JEG-3 | OV90 | PA-1 | SKOV3 | Tov-21-G | Tov112D

[O-][n+]1cccc(/C(Cl)=N/OC[C@@H](O)CN2CCCCC2)c1
inactive: Hek293T | JEG-3 | OV90 | PA-1 | SKOV3 | Tov-21-G | Tov112D

COc1cc2c(cc1OC)C(=O)CC2
inactive: Hek293T | JEG-3 | OV90 | PA-1 | SKOV3 | Tov-21-G | Tov112D

CC(=O)[C@H]1CC[C@H]2[C@@H]3C=CC4=CC(=O)CC[C@@]4(C)[C@@H]3CC[C@]12C
inactive: Hek293T | JEG-3 | OV90 | PA-1 | SKOV3 | Tov-21-G | Tov112D

Nc1cc(C(F)(F)F)ccc1S
inactive: Hek293T | JEG-3 | OV90 | PA-1 | SKOV3 | Tov-21-G | Tov112D

N#CC1(c2ccc(F)cc2)CCC(=O)CC1
inactive: Hek293T | JEG-3 | OV90 | PA-1 | SKOV3 | Tov-21-G | Tov112D

COc1cc2c(cc1OC)CN(C(=O)[C@H](C)N[C@@H](CCc1ccccc1)C(=O)O)[C@H](C(=O)O)C2
inactive: Hek293T | JEG-3 | OV90 | PA-1 | SKOV3 | Tov-21-G | Tov112D

CCOC(=O)C(=O)CCCCCCl
inactive: Hek293T | JEG-3 | OV90 | PA-1 | SKOV3 | Tov-21-G | Tov112D

CCCc1ccc(OCC(=O)N2CCN(C(=O)COc3ccc(CCC)cc3OC)CC2)c(OC)c1
inactive: Hek293T | JEG-3 | OV90 | PA-1 | SKOV3 | Tov-21-G | Tov112D

CCOc1c(N2CCOCC2)cnn(C)c1=O
inactive: Hek293T | JEG-3 | OV90 | PA-1 | SKOV3 | Tov-21-G | Tov112D

CCC[C@H](N[C@@H](C)C(=O)N1[C@H](C(=O)O)C[C@@H]2CCCC[C@@H]21)C(=O)OCC
inactive: Hek293T | JEG-3 | OV90 | PA-1 | SKOV3 | Tov-21-G | Tov112D

O=C(O)C1CCC1
inactive: Hek293T | JEG-3 | OV90 | PA-1 | SKOV3 | Tov-21-G | Tov112D

O=C(O)CCCC[P+](c1ccccc1)(c1ccccc1)c1ccccc1
inactive: Hek293T | JEG-3 | OV90 | PA-1 | SKOV3 | Tov-21-G | Tov112D

COC(=O)C1=C(C)NC(C)=C(C(=O)OCCc2ccc(N3CCN(C(c4ccccc4)c4ccccc4)CC3)cc2)C1c1cccc([N+](=O)[O-])c1 (centres undefined)
inactive: Hek293T | JEG-3 | OV90 | PA-1 | SKOV3 | Tov-21-G | Tov112D

CC(C)C(=O)Nc1cccc(C2CN3CCSC3=N2)c1 (centres undefined)
inactive: Hek293T | JEG-3 | OV90 | PA-1 | SKOV3 | Tov-21-G | Tov112D

COC(=O)c1cc(Cl)ccc1NS(=O)(=O)C(F)(F)F
inactive: Hek293T | JEG-3 | OV90 | PA-1 | SKOV3

CCOc1ncc(F)c(=O)[nH]1
inactive: Hek293T | JEG-3 | OV90 | PA-1 | SKOV3 | Tov-21-G | Tov112D

CC(C)C(=O)Nc1cccc(C(F)(F)F)c1
inactive: Hek293T | JEG-3 | OV90 | PA-1 | SKOV3 | Tov-21-G | Tov112D

CCOC(=O)C(=O)c1csc(NC=O)n1
inactive: Hek293T | JEG-3 | OV90 | PA-1 | SKOV3 | Tov-21-G | Tov112D

O=C(O)c1ccc(OCCN2CCCCC2)cc1
inactive: Hek293T | JEG-3 | OV90 | PA-1 | SKOV3 | Tov-21-G | Tov112D

Cc1c(F)cc2c(=O)c(C(=O)O)cn3c2c1CCC3C (centres undefined)
inactive: Hek293T | JEG-3 | OV90 | PA-1 | SKOV3 | Tov-21-G | Tov112D

COc1ccccc1N1CCN(CC(O)COc2cc(OC)c(OC)c(OC)c2)CC1 (centres undefined)
inactive: Hek293T | JEG-3 | OV90 | PA-1 | SKOV3 | Tov-21-G | Tov112D

CC(=O)O[C@H]1CC[C@@]2(C)C(=CC[C@@H]3[C@@H]2CC[C@]2(C)C(C(C)=O)=CC[C@@H]32)C1
inactive: Hek293T | JEG-3 | OV90 | PA-1 | SKOV3 | Tov-21-G | Tov112D

Cc1nn(-c2ccccc2)c(C)c1/C=N/N1CCN(Cc2ccccc2)CC1
inactive: Hek293T | JEG-3 | OV90 | PA-1 | SKOV3 | Tov-21-G | Tov112D

NS(=O)(=O)c1cc2c(cc1Cl)CN(C1CCCCC1)C2=O
inactive: Hek293T | JEG-3 | OV90 | PA-1 | SKOV3 | Tov-21-G | Tov112D

CCOC(=O)C(=O)CCc1ccccc1
inactive: Hek293T | JEG-3 | OV90 | PA-1 | SKOV3 | Tov-21-G | Tov112D

CCN(CC)CC(=O)Nc1c(C)cccc1C(=O)OC
inactive: Hek293T | JEG-3 | OV90 | PA-1 | SKOV3 | Tov-21-G | Tov112D

CNC(=O)c1c(I)c(NC(C)=O)c(I)c(C(=O)O)c1I
inactive: Hek293T | JEG-3 | OV90 | PA-1 | SKOV3 | Tov-21-G | Tov112D

OC1(c2ccc(Cl)cc2)CCNCC1
inactive: Hek293T | JEG-3 | OV90 | PA-1 | SKOV3 | Tov-21-G | Tov112D

CC(=O)N(c1onc(C)c1C)S(=O)(=O)c1ccc(N)cc1
inactive: Hek293T | JEG-3 | OV90 | PA-1 | SKOV3 | Tov-21-G | Tov112D

Cc1cc(CCCOc2c(C)cc(-c3noc(C(F)(F)F)n3)cc2C)on1
inactive: Hek293T | JEG-3 | OV90 | PA-1 | SKOV3 | Tov-21-G | Tov112D

Cc1onc(-c2c(Cl)cccc2Cl)c1C(=O)Cl
inactive: Hek293T | JEG-3 | OV90 | PA-1 | SKOV3 | Tov-21-G | Tov112D

C#Cc1ccc(-c2ccccc2F)cc1
inactive: Hek293T | JEG-3 | OV90 | PA-1 | SKOV3 | Tov-21-G | Tov112D

CNC(=O)c1cnn(-c2nc(N)c3ncn([C@@H]4O[C@H](CO)[C@@H](O)[C@H]4O)c3n2)c1
inactive: Hek293T | JEG-3 | OV90 | PA-1 | SKOV3 | Tov-21-G | Tov112D

COc1ccc(/C(C)=C/C(=O)O)c(OC)c1
inactive: Hek293T | JEG-3 | OV90 | PA-1 | SKOV3 | Tov-21-G | Tov112D

Nc1nc(=O)n([C@@H]2O[C@H](CO)[C@@H](O)[C@@H]2F)cc1I
inactive: Hek293T | JEG-3 | OV90 | PA-1 | SKOV3 | Tov-21-G | Tov112D

CC1(C)OC(=O)Nc2ccc(Br)cc21
inactive: Hek293T | JEG-3 | OV90 | PA-1 | SKOV3 | Tov-21-G | Tov112D

CN(C)[C@@H]1C(=O)C(C(N)=O)=C(O)[C@@]2(O)C(=O)C3=C(O)c4c(O)cccc4C[C@H]3C[C@@H]12
inactive: Hek293T | JEG-3 | OV90 | PA-1 | SKOV3 | Tov-21-G | Tov112D

Oc1ccccc1-c1nnco1
inactive: Hek293T | JEG-3 | OV90 | PA-1 | SKOV3 | Tov-21-G | Tov112D

Cc1oc(=O)oc1COC(=O)[C@@H]1N2C(=O)[C@@H](NC(=O)[C@H](N)c3ccccc3)[C@H]2SC1(C)C
inactive: Hek293T | JEG-3 | OV90 | PA-1 | SKOV3 | Tov-21-G | Tov112D

COCCOCC(OC)OC
inactive: Hek293T | JEG-3 | OV90 | PA-1 | SKOV3 | Tov-21-G | Tov112D

O=C(C1CCCCC1)N1CC(=O)N2CCCc3ccccc3C2C1 (centres undefined)
inactive: Hek293T | JEG-3 | OV90 | PA-1 | SKOV3 | Tov-21-G | Tov112D

CCN(CC)CC(=O)Oc1ccc(NC(C)=O)cc1
inactive: Hek293T | JEG-3 | OV90 | PA-1 | SKOV3 | Tov-21-G | Tov112D

CCN1CCN(c2cc(-c3ccc(F)cc3)c3c(n2)CCCCCC3)CC1
inactive: Hek293T | JEG-3 | OV90 | PA-1 | SKOV3 | Tov-21-G | Tov112D

C=C(C)C(=O)OCC(O)CO (centres undefined)
inactive: Hek293T | JEG-3 | OV90 | PA-1 | SKOV3 | Tov-21-G | Tov112D

CC(C)N(CCC(=O)c1ccc2ccccc2c1)Cc1ccccc1
inactive: Hek293T | JEG-3 | OV90 | PA-1 | SKOV3 | Tov-21-G | Tov112D
